# Screen size: about 350,000 compounds; about 2,100 (0.6%) were called active.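 How the source made its calls: active means inhibition of the ligand-induced calcium signal above about 50% at the single tested concentration (limit read from the data); inactive means the rest.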 The list comes from a sample in which actives are over-represented; it also holds similar structures and randomly drawn compounds.
# Experiment: blockers of CRF-evoked CRF-R2/CRF-BP calcium response – cell-based, HEK293, calcium dye fluorescence, uHTS, primary screen (AID 588475)
# Conditions: CRF-induced calcium fluorescence, at 11.8 µM, stronger effect = higher value
row,SMILES,inhibition
1,Cc1ccc(C)c(C(=O)COC(=O)Cn2[nH]c(=O)c3ccccc3c2=O)c1,6.49% (inactive)
2,CC(C)[C@H](NC(=O)N1CCn2c1nc1ccccc12)C(=O)NCc1ccc2c(c1)OCO2,-3.94% (inactive)
3,NC(=O)CSC1=Nc2ccccc2C2=NC(CCC(=O)NCc3ccc(F)cc3)C(=O)N12 (stereo not given),15.6% (inactive)
4,COc1cc(OC)cc(C(=O)N[C@H](C(=O)OCC(=O)NC(C)c2ccccc2)C(C)C)c1 (stereo not given in full),-108% (inactive)
5,COCCNC(=O)c1ccc(-n2c(SCc3cccnc3)nc3ccccc3c2=O)cc1,-8.33% (inactive)
6,Cc1cccc(CS(=O)(=O)c2ncc(Cl)c(C(=O)Nc3ccc(F)cc3)n2)c1,52.3% (active)
7,COc1cccc(NC(=S)C(C#N)=C2N(C)c3ccccc3N2C)c1,79.1% (active)
8,O=C(O)CSCC(=O)Nc1ccc(C(F)(F)F)cc1,-14.8% (inactive)
9,COc1ccc(C2=NOC(Cn3nc(C(=O)NCc4ccc5c(c4)OCO5)cc3-c3ccccc3)C2)cc1 (stereo not given),1.87% (inactive)
10,CCOc1cc(/C=C(/C#N)c2ccc(Cl)cc2)cc(Cl)c1OCC(=O)O,57.4% (active)
11,CCOP(=O)(OCC)C(Nc1cccc(C)c1)c1ccc(F)cc1 (stereo not given),-6.82% (inactive)
12,Cc1oc2c(c1C(=O)N1CCOCC1)C(=O)c1ccccc1C2=O,3.77% (inactive)
13,Cc1cccc(N2CCN(C(C)C(=O)N3CCc4ccccc43)CC2)c1C (stereo not given),-7.95% (inactive)
14,COc1ccc(CCNC(=O)c2nnc(CS(=O)(=O)c3ccccc3)o2)cc1OC,-36.1% (inactive)
15,O=C(CN(c1cccc(Cl)c1)S(=O)(=O)c1ccccc1)NN=C1CCCC1,-7.21% (inactive)
16,CC1C(=O)Nc2ccccc2N1C(=O)c1ccc(F)cc1F (stereo not given),16% (inactive)
17,CN(C(=O)c1cccc(NC(=O)Cc2ccc([N+](=O)[O-])cc2)c1)C1CCC1,10.4% (inactive)
18,CN1CN(C)c2ccc([N+](=O)[O-])c3cccc1c23,4.39% (inactive)
19,Cc1ccc(C(=O)Nc2ccccc2C(=O)NC2CCCCC2)cc1S(=O)(=O)N1CCOCC1,72.2% (active)
20,COc1cccc(OC)c1C(=O)N1CCN(Cc2cccnc2)CC1,56.1% (active)
21,CCn1cc(/C=C2/SC(=S)NC2=O)c(C)n1,13.4% (inactive)
22,Cc1cc(C(=O)OCC(=O)Nc2nccs2)c2ccccc2n1,8.78% (inactive)
23,O=C(N[C@H]1C/C=C\C(c2ccc(F)cc2)N(Cc2ccccc2)C(=O)C1)OCC1c2ccccc2-c2ccccc21 (stereo not given in full),-13.4% (inactive)
24,Cc1nc2c(C(=O)NCc3ccc4c(c3)OCO4)c[nH]n2c(=O)c1Cc1ccccc1F,53.2% (active)
25,CCCCn1c(N)c(N(CC(C)C)C(=O)c2cccc(S(=O)(=O)N3CCN(C(C)=O)CC3)c2)c(=O)[nH]c1=O,8.7% (inactive)
26,CCCCn1c(N)c(N(CC(C)C)C(=O)CN(C)S(=O)(=O)c2ccc(F)cc2)c(=O)[nH]c1=O,-2.99% (inactive)
27,CC(C)(C)NC(=O)Cn1cnc([N+](=O)[O-])n1,4.8% (inactive)
28,CCCCCCCCCCCC(=O)O,16.1% (inactive)
29,CC(C)(C)c1ccc(/C=C2\SC(=O)N=C2N)cc1,9.93% (inactive)
30,Cc1ccccc1-c1cc(C(=O)NCc2cccs2)n(CC2CC(c3cccnc3)=NO2)n1 (stereo not given),9.77% (inactive)

# — PubChem BioAssay AID588475 (Sanford-Burnham Center for Chemical Genomics, 2011)
